These results are taken from PubChem BioAssay (NCI).

Each structure is given as a SMILES string. About 79,000 compounds went through this panel and 15% of them were active in at least one assay; those are over-represented in the sample as a whole. Unmarked numbers belong to inactive results. The source made the active and inactive calls. No stated cut-off is given here; in the data, active means growth inhibition above about 70%; inactive means the rest.

Assay [1] in a line: NCI Yeast Anticancer Drug Screen. Data for the rad50 strain (AID 155).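 Further: 0% = growth of vehicle-only cultures of the same strain.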 Conditions: S. cerevisiae rad50 strain growth inhibition; at 50.0 µM; hits give high values. In short, it runs like this:
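Growth of the mutant yeast was measured after compound exposure and referenced to vehicle-treated cultures.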

Assay [2] can be described thus: NCI Yeast Anticancer Drug Screen. Data for the mec2-1 strain (AID 157). The conditions noted are these: S. cerevisiae mec2-1 strain, at 50.0 µM, hits give high values. In short, it runs like this: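 Using mec2-1 yeast: add compound, measure growth, express inhibition versus vehicle-treated cultures.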
A short description of assay [3]: NCI Yeast Anticancer Drug Screen. Data for the sgs1 mgt1 strain (AID 161).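 Further: 0% = growth of cultures given vehicle only.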 The conditions noted are these: S. cerevisiae sgs1 mgt1 strain, at 50.0 µM, hits give high values. Summed up:
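This yeast growth screen uses a strain with defined DNA-repair lesions; compound-treated growth is compared with vehicle-treated growth.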

Assay [4] can be described thus: NCI Yeast Anticancer Drug Screen. Data for the cln2 rad14 strain (AID 165).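 Further: 0% = growth equal to vehicle treated cultures.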 The conditions noted are these: S. cerevisiae cln2 rad14 strain, at 50.0 µM, hits give high values. Summed up: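 Yeast strain cln2 rad14, bearing defects in cell cycle control and DNA repair, serves as the test system; values reflect growth inhibition compared with vehicle.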
A short description of assay [5]: NCI Yeast Anticancer Drug Screen. Data for the bub3 strain (AID 167). The conditions noted are these: S. cerevisiae bub3 mutant strain, at 50.0 µM, hits give high values. In short, it runs like this: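 Whole-cell yeast assay. The mutant strain was incubated with compounds, and growth inhibition was determined by comparison with vehicle-treated cells.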
Assay [6] can be described thus: NCI Yeast Anticancer Drug Screen. Data for the mlh1 rad18 strain (AID 175). Conditions: S. cerevisiae mlh1 rad18 strain growth inhibition; at 50.0 µM; hits give high values. Summed up:
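Steps: expose repair-defective yeast to compound; measure growth; express inhibition against vehicle-treated controls.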

Consider `NC(N)=NC(N)=Nc1cnccn1`, for which the growth inhibition is 13.7% in assay [1]; 6.8% in assay [2]; 2.5% in assay [3]; 15.8% in assay [4]; -10.5% in assay [5]; 15.2% in assay [6].
With `Cc1nc2c(cc1C#N)C(Nc1ccc(Cl)cc1)Oc1ccc([N+](=O)[O-])cc1-2` (centres undefined), the growth inhibition was -4.6% in assay [1]; -12.3% in assay [2]; 0.5% in assay [3]; -32.2% in assay [4]; -36.5% in assay [5]; -7.5% in assay [6].
Take `O=C(N=Nc1c(O)[nH]c2ccccc12)c1ccncc1`: the growth inhibition was -10.8% in assay [1]; 2.15% in assay [2]; -9.25% in assay [3]; -19.4% in assay [4]; -7.4% in assay [5]; 11.1% in assay [6].
For `Cc1c(F)c(F)c(-c2c(F)c(F)c(C)c(F)c2F)c(F)c1F`, the growth inhibition in assay [1] was 5%; in assay [2], -35.2%; in assay [3], -17.3%; in assay [4], 8.3%; in assay [5], -16.2%; in assay [6], 0.1%.
As to `N#CCC(c1ccccc1)(c1ccccc1)c1ccccc1`, the growth inhibition is 46.4% in assay [1]; 34.8% in assay [2]; 45.9% in assay [3]; 37.1% in assay [4]; 52.4% in assay [5]; 39.6% in assay [6].
In the case of `O=C(O)c1c(Br)c(Br)c(Br)c(Br)c1C(=O)Nc1ccccc1C(F)(F)F`, the growth inhibition in assay [1] is -8.55%; in assay [2] it was -11.4%; in assay [3], -2.65%; in assay [4] it was -2.75%; in assay [5], 8.05%; in assay [6], -12.2%.
Take `O=CNc1ccccc1O`: the growth inhibition in assay [1] is -2.55%; in assay [2] it was -17.5%; in assay [3] it was -25%; in assay [4] it was 19.9%; in assay [5], -14.3%; in assay [6], 14.9%.
As for `N=C1N=Nc2nc(C(C(=O)c3cccc4ccccc34)c3nc4n(c3O)C(=N)N=N4)c(O)n21` (centres undefined), the growth inhibition was 19.5% in assay [1]; 1.35% in assay [2]; 14.2% in assay [3]; 22.1% in assay [4]; 0.9% in assay [5]; 26.2% in assay [6].
Turning to `OC(c1ccccc1)c1ccc2c(c1)CCC2` (centres undefined), the growth inhibition in assay [1] was 3.55%; in assay [2], -8.65%; in assay [3], -6.1%; in assay [4] it was -25.1%; in assay [5], -18%; in assay [6] it was 5.3%.
As for `CC(O)C(c1ccc(N(C)C)cc1)c1ccc(N(C)C)cc1` (centres undefined), the growth inhibition is -6.25% in assay [1]; 3.1% in assay [2]; 2.35% in assay [3]; -14.6% in assay [4]; 6.05% in assay [5]; 2.45% in assay [6].
Turning to `Fc1ccc2nncc(SCc3ccc(Cl)cc3)c2c1`, the growth inhibition in assay [1] is -4.1%; in assay [2], 2.25%; in assay [3], 4%; in assay [4] it was -22.4%; in assay [5], 4.85%; in assay [6] it was -0.65%.
For the compound `Cc1ccc(NC(=S)SCc2ccc(Cl)c(Cl)c2)cc1Br`, the growth inhibition is 29.3% in assay [1]; -6.45% in assay [2]; 10.2% in assay [3]; 15% in assay [4]; 0.3% in assay [5]; 13.8% in assay [6].
With `O=C(Nc1ccccc1SC(=O)OCc1ccccc1)OCc1ccccc1`, the growth inhibition in assay [1] was 30.2%; in assay [2] it was 4.8%; in assay [3], 11.6%; in assay [4], 38.6%; in assay [5], 1.95%; in assay [6] it was 1.3%.
For the compound `O=C(CCl)Oc1cccc([N+](=O)[O-])c1`, the growth inhibition in assay [1] was 0.6%; in assay [2] it was -11.2%; in assay [3] it was -7.05%; in assay [4], -8.45%; in assay [5] it was -17.5%; in assay [6] it was -20.4%.
On to `CN(C)c1ccc(/C=C2/CC(=O)N(c3ccccc3)C2=O)cc1`, for which the growth inhibition in assay [1] is 16.3%; in assay [2] it was 1.15%; in assay [3], 25.1%; in assay [4] it was -35.3%; in assay [5], -0.9%; in assay [6], 15.6%.
With `CCCCNCC#N`, the growth inhibition was 20.4% in assay [1]; -10.7% in assay [2]; -0.85% in assay [3]; 7.4% in assay [4]; 5.15% in assay [5]; 3.95% in assay [6].
In the case of `CCOC(=O)CC(C(=O)OCC)c1ccccc1` (centres undefined), the growth inhibition was -3.4% in assay [1]; 10.2% in assay [2]; -5.4% in assay [3]; -6.35% in assay [4]; 9.85% in assay [5]; -19.4% in assay [6].
As for `O=C1C(Cl)=C(SCc2ccccc2)C(=O)c2ccccc21`, the growth inhibition in assay [1] was 17.8%; in assay [2] it was 72.7% (active); in assay [3] it was 48.2%; in assay [4], -11.3%; in assay [5] it was 61.9%; in assay [6], 42.9%.
With `NOCc1cc(Cl)sc1Cl`, the growth inhibition in assay [1] was 24.9%; in assay [2], -2.9%; in assay [3] it was 6.1%; in assay [4], 60%; in assay [5], -23.9%; in assay [6], 11.3%.
